How the values were obtained:
Assay type in all cases: functional
Plasmodium falciparum [1] = experiment: GSK_TCMDC: Inhibition of Plasmodium falciparum 3D7 in whole red blood cells, using parasite LDH activity as an index of growth. Test compounds present at 2uM
Plasmodium falciparum [2] = experiment: GSK_TCMDC: Inhibition of Plasmodium falciparum Dd2 in whole red blood cells, using parasite LDH activity as an index of growth. Test compounds present at 2uM
HepG2 = experiment: GSK_TCMDC: Percent inhibition of human HepG2 cell line. Test compounds present at 10uM.

| SMILES | Inhibition (Plasmodium falciparum [1]) | Inhibition (Plasmodium falciparum [2]) | Inhibition (HepG2) |
| --- | --- | --- | --- |
| Nc1ccc(-c2nc3cc(-c4ccc5[nH]c(-c6ccc(N)cc6)nc5c4)ccc3[nH]2)cc1 | 100% | 96% | 45% |
| C=CCCCNCC(NCCCNc1cc(=O)c2ccccc2[nH]1)c1cc(Br)cc(Br)c1 (stereo not drawn) | 94% | 19% | 0% |
| Cc1nc2nc(N)nc(N)c2c(C)c1Cc1cccc(C#N)c1.Cl | 97% | 1% | 64% |
| COc1ccc(-c2cccc(NC(=O)c3cccc(Cl)c3)c2)cc1CN1CCCN(C)CC1.O=C(O)C(F)(F)F | 100% | 99% | 20% |
| COC(=O)c1cccc(CNCc2ccc(-c3ccc(-c4nc5cccc(C)c5[nH]4)s3)cc2)c1.O=C(O)C(F)(F)F | 100% | 64% | 3% |
| CC(C)CCNc1nc(NCCc2ccccc2)c2cc(O)ccc2n1 | 100% | 97% | 6% |
| COc1ccc(Cl)cc1NC(=O)C(C)N1CCN(S(=O)(=O)c2ccccc2F)CC1 (stereo not drawn) | 93% | 66% | 5% |
| N=C(N)Nc1nc(-c2ccc(NCc3ccc(CNc4cccc(-c5csc(NC(=N)N)n5)c4)cc3)cc2)cs1 | 100% | 99% | 11% |
| Cc1ccc2ncc(Cl)c(CCN3CCC(NCc4ccc5c(n4)NC(=O)CS5)CC3)c2n1.Cl | 90% | 12% | 13% |
| Cc1noc(C)c1-c1cccc(CNCc2cccc(-c3cccc(-c4nc5cccc(C)c5[nH]4)c3)c2)c1.O=C(O)C(F)(F)F | 100% | 66% | 15% |
| COc1ccc2nccc([C@@H](O)CN3CCC(NC(=O)c4ccc(Oc5ccccc5)cc4)CC3)c2c1 | 82% | 13% | 39% |
| Cc1ccc(O)cc1Nc1ccnc2cc(-c3cccc(CNCCS(C)(=O)=O)c3)ccc12 | 99% | 100% | 9% |
| Cc1ccc2[nH]c3c(NCCCN(C)C)ncnc3c2c1 | 99% | 0% | 1% |
| CS(=O)(=O)Nc1cccc(-c2cnc3[nH]cc(-c4ccc(C(=O)O)cc4)c3c2)c1 | 98% | 82% | 0% |
| CCOc1ccc(Cc2c(C)nc3nc(N)nc(N)c3c2C)cc1.Cl | 91% | 7% | 63% |
| Cc1ccc(C(=O)Nc2cccc(CN3CCCN(Cc4ccc(O)cc4)CC3)c2)cc1.O=C(O)C(F)(F)F | 88% | 5% | 0% |

| SMILES | Inhibition (Plasmodium falciparum [1]) | Inhibition (Plasmodium falciparum [2]) | Inhibition (HepG2) |
| --- | --- | --- | --- |
| COc1ccc(-c2onc(C(F)(F)F)c2-c2cc3ccccc3o2)c(O)c1 | 93% | 15% | 6% |
| CCOC(=O)c1ccc(N(CCCN(CCCN(c2ccc(C(=O)OCC)cc2)S(=O)(=O)c2ccc(C)cc2)CCc2ccc(O)cc2)S(=O)(=O)c2ccc(C)cc2)cc1 | 96% | 74% | 0% |
| CC1(C)N=C(N)N=C(N)N1c1ccc(I)cc1.Cl | 92% | 1% | 16% |
| CC(=O)Nc1cccc(C(=O)Nc2nc3ccc(-c4cc(=O)[nH]c(Nc5ccccc5Cl)n4)cc3[nH]2)c1 | 99% | 62% | 0% |
| Cl.Cl.N=C(N)Nc1ccc(Cc2ccc(NC(=N)N)cc2)cc1 | 93% | 94% | 35% |
| COc1ccc(CNC(=O)NC2CCN(c3ccnc(Nc4ccc(F)cc4)n3)CC2)cc1 | 87% | 4% | 16% |
| COc1ccc(-c2ccc(CNCc3ccccc3)cc2)cc1S(=O)(=O)NCCN1CCCC1.O=C(O)C(F)(F)F | 100% | 76% | 36% |
| CC(C)CNCc1cccc(-c2ccc(CNc3ccc4ncccc4c3)cc2)c1.O=C(O)C(F)(F)F | 94% | 32% | 13% |
| CC(C)CCNC(=O)C1Cc2c([nH]c3ccc(Br)cc23)C2(CCN(CCc3ccccc3)CC2)N1 (stereo not drawn) | 100% | 61% | 25% |
| Clc1ccc(CNc2ccnc(NCCc3coc4ccccc34)n2)c(Cl)c1 | 86% | 39% | 26% |
| CC1(C)CCC(=Cc2ccc(Cl)cc2)CC1(O)Cn1ccnc1 (stereo not drawn) | 99% | 74% | 0% |
| Clc1ccc2c(Cl)c(CNCCCNc3nc4ccccc4[nH]3)[nH]c2c1 | 100% | 7% | 38% |
| CCCCCCCCc1c(C)nc(C)c(C#N)c1O | 97% | 96% | 0% |
| Cc1ccc2c(-c3ccc([N+](=O)[O-])o3)cc(C)nc2c1 | 95% | 47% | 20% |
| Cc1cccc2nc(-c3ccc(-c4ccc(CNCc5ccccc5)cc4)s3)[nH]c12.O=C(O)C(F)(F)F | 100% | 87% | 22% |
